{"source": "PubChem BioAssay (NCATS)", "key": {"[1]": {"biological_target": "Tumor susceptibility gene 101 protein (Homo sapiens) (UniProt Q99816)", "sequence (Q99816 whole entry, looked up, the tested form may be a part)": "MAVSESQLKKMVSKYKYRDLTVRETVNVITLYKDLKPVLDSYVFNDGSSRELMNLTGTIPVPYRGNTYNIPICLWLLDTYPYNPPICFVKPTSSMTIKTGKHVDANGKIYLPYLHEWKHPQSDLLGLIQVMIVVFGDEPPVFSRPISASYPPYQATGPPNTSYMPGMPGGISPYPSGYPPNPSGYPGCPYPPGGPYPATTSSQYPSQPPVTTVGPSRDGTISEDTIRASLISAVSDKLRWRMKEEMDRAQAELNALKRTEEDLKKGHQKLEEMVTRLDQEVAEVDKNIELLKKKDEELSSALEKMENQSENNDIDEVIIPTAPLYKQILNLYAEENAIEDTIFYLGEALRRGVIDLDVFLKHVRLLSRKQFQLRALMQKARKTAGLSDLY", "test": "qHTS Assay for Iinhibitors of HIV-1 Budding by Blocking the Interaction of PTAP/TSG101: Hit Validation (AID 651600); also: potency is read from the fitted curve at half-maximal effect; nearly all actives have a fitted effect of over 70% in size", "conditions": "PTAP peptide/TSG101 UEV interaction, biochemical assay", "how_it_was_run": "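Fluorescence polarization binding assay: Tsg101 binding domain (10 uM final) pre-dispensed with compounds, then FITC-labeled PTAP-motif peptide (50 nM final) added; 20 min at r.t. in HEPES pH 7.5 buffer with NaCl, Tween 20, EDTA, TCEP.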"}, "[2]": {"test": "qHTS assay for small molecule disruptors of the mitochondrial membrane potential - 1 hr assay (AID 651754; calls by dose curve; also: nearly all actives have a fitted effect of over 35% in size; also: potency is read from the fitted curve at half-maximal effect)", "conditions": "series mostly up to 92.2 µM", "how_it_was_run": "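HepG2, 2,000 cells/well, overnight attachment; cpd or DMSO 1 hr, 37C/5% CO2; Mito-MPS dye 30 min, 37C; fluorescence monomer (490/535) and aggregate (540/590).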"}, "[3]": {"test": "qHTS assay for small molecule disruptors of the mitochondrial membrane potential - 5 hr assay (AID 651755; calls by dose curve; also: nearly all actives have a fitted effect of over 40% in size; also: potency is read from the fitted curve at half-maximal effect)", "conditions": "JC-1-type ratio dye; series mostly up to 92.2 µM", "how_it_was_run": "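HepG2 cells, attached overnight at 37C, were exposed to compound or DMSO for 5 hr at 37C, 5% CO2. Mito-MPS dye was then added for 30 min, and fluorescence read at 490/535 nm (monomers) and 540/590 nm (aggregates).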"}, "[4]": {"biological_target": "Peroxisome proliferator-activated receptor alpha (Homo sapiens) (UniProt Q07869)", "sequence (Q07869 whole entry, looked up)": "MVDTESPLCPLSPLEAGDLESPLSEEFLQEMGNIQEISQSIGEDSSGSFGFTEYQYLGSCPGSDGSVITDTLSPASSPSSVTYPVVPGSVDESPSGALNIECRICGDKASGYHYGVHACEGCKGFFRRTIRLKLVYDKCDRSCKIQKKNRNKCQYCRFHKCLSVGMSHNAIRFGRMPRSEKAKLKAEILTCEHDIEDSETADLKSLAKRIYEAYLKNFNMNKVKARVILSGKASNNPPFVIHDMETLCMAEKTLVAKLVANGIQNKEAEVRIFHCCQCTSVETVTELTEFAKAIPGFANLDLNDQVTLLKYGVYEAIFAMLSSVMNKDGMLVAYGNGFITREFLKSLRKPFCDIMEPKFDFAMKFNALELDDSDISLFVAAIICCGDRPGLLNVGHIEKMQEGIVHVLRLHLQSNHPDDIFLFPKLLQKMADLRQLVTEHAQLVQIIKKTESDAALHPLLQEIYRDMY", "test": "qHTS assay for small molecule agonists of the peroxisome proliferator-activated receptor alpha (PPARalpha) signaling pathway (AID 651778); also: % of control where 0% means no effect", "conditions": "PathHunter PPARalpha complementation, chemiluminescence, 6 h; max response: stronger effect = higher value", "how_it_was_run": "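Cells plated at 2,000/well and held overnight at 37 C, 5% CO2, then compound added by pin tool for 6 hr; after PathHunter detection reagent and 60 min at room temperature, chemiluminescence from enzyme complementation was read.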"}, "[5]": {"biological_target": "Nuclear receptor ROR-gamma (Homo sapiens) (UniProt P51449)", "sequence (P51449 whole entry, looked up)": "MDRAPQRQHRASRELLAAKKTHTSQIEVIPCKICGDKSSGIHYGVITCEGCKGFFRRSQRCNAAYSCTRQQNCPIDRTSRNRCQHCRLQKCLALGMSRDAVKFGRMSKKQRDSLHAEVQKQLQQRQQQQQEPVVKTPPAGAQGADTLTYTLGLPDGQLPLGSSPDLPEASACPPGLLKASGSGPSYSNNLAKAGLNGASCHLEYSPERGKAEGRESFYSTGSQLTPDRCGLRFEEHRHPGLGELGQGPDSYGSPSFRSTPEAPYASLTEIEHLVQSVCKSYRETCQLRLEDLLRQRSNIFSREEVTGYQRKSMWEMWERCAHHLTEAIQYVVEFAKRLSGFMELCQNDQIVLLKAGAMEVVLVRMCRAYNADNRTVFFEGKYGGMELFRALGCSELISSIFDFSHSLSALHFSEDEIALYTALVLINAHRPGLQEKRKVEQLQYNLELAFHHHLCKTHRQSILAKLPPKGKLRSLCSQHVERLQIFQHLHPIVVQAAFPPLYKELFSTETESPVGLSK", "test": "qHTS assay for small molecule antagonists of the retinoid-related orphan receptor gamma (ROR-gamma) signaling pathway (AID 651802); also: potency is read from the fitted curve at half-maximal effect; nearly all actives have a fitted effect of over 60% in size", "conditions": "ROR-gamma antagonist cell reporter assay; series mostly up to 92.2 µM", "how_it_was_run": "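CHO, TET-inducible ROR + RORE-LUC reporter, 1536-well qHTS. Compound pinned, doxycycline added, 16hr 37C/5% CO2. ONE-Glo, 30 min RT, luminescence; signal drop scored as antagonism.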"}, "[6]": {"test": "Cell Proliferation Assay against the TMD8 Cell Line (AID 651645)", "conditions": "TMD8 DLBCL cell line proliferation/viability; at 46.1 µM (top of the series) unless noted", "how_it_was_run": "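TMD8 ABC DLBCL cells, 500 per well in phenol red-free RPMI with 5% FBS, were treated with compound by pin transfer and incubated 48 hours at 37C, 5% CO2. Viability was read by CellTiter-Glo luminescence, normalised to DMSO (100%) and 9.2 uM bortezomib (0%).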"}, "[7]": {"test": "Cell Proliferation Assay against the TMD8 Cell Line (Caspase readout at 8 hrs) (AID 651713)", "conditions": "TMD8 lymphoma cells, caspase activation luminescence; series mostly up to 46.1 µM", "how_it_was_run": "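Seed log-phase TMD8 cells, add compound by pin tool, incubate 8 h at 37C under 5% CO2, equilibrate to room temperature, add Caspase-Glo, wait 15 min, read luminescence; percent activity uses DMSO and 9.2 uM bortezomib controls.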"}, "[8]": {"biological_target": "Tyrosine-protein kinase Yes (Homo sapiens) (UniProt P07947)", "sequence (P07947 whole entry, looked up)": "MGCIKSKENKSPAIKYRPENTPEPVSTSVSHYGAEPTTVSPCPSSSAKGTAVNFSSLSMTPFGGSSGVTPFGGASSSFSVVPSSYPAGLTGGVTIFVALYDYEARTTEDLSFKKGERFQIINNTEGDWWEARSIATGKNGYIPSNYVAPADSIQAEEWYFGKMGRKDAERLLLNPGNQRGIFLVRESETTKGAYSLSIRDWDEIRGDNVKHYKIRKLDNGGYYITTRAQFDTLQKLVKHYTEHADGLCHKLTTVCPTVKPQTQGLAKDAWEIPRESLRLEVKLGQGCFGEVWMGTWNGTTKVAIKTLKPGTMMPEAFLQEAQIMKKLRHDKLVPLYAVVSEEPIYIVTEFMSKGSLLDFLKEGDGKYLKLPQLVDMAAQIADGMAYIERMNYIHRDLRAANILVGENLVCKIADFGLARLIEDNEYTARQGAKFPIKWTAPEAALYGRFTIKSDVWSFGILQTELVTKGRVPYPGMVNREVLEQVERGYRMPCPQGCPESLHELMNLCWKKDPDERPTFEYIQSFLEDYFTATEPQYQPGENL", "test": "qHTS for small molecule inhibitors of Yes1 kinase: Primary Screen (AID 686947); also: nearly all actives have a fitted effect of over 60% in size", "conditions": "Yes1 kinase biochemical qHTS inhibition; series mostly up to 76.9 µM", "how_it_was_run": "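Yes1 (4 nM) preincubated 20 min with compound, then 60 min room-temperature reaction with 0.1 mM ATP and 0.3 mg/mL poly(E4Y) in pH 7.5 Tris, 10 mM MgCl2. ADP measured by ADP-Glo luminescence, normalised to enzyme/no-enzyme controls.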"}, "[9]": {"test": "qHTS for small molecule inhibitors of Yes1 kinase: Counter Assay (AID 686950);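 also: no kinase present so only ADP-Glo detection of a fixed ADP amount is tested; luminescence from ADP-Glo reporting ADP in a fixed ATP and ADP mixture; 0% = DMSO wells with ATP plus ADP and -100% = ATP-only wells without ADP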", "conditions": "series mostly up to 76.9 µM", "how_it_was_run": "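Enzyme-free ADP-Glo interference check: compounds were preincubated 20 min in buffer, then an ATP/ADP mix (0.08 mM ATP, 0.02 mM ADP final) was added for 60 min at room temperature before two-step ADP-Glo luminescence detection.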"}, "[10]": {"biological_target": "Arylsulfatase A (Homo sapiens) (UniProt P15289)", "sequence (P15289 whole entry, looked up)": "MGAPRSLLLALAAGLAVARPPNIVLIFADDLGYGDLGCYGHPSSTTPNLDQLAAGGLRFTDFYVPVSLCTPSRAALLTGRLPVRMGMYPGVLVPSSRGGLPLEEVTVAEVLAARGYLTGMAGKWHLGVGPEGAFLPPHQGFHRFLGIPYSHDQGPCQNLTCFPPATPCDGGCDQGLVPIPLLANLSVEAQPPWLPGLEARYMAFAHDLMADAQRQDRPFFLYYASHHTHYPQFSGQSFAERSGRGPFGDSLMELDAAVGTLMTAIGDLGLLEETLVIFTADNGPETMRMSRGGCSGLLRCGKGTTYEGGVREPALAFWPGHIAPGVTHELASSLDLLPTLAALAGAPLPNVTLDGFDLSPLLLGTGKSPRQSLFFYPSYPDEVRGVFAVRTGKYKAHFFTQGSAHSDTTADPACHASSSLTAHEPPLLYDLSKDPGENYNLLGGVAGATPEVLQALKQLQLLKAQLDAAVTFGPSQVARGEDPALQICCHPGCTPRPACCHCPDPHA", "test": "qHTS screen for enhancers of Arylsulfatase A (ASA1): LOPAC Validation Assay (AID 720538)", "conditions": "ASA enzyme activity, LOPAC qHTS enhancer assay; series mostly up to 57.5 µM", "how_it_was_run": "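SV40-transformed skin fibroblasts from an MLD patient (ASA-I179S) were treated with compounds for 48h at 37 degree C, then lysed with 0.5mM pNCS final substrate for 14h at room temperature; NaOH stop, fluorescence read (Ex=525 nm; Em=598 nm).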"}, "[11]": {"test": "qHTS for compounds that reverse cellular toxicity of Amyloid beta (A-beta) peptide in yeast: LOPAC Validation Assay (AID 720559);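 also: plate controls were DMSO for no effect and equimolar ferric chloride plus clioquinol rescue for full effect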", "conditions": "yeast expressing A-beta; series mostly up to 46.1 µM", "how_it_was_run": "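Yeast cells expressing toxic A-beta were combined with pinned compounds in growth medium and incubated 48 hr at 30 C. Growth was read as absorbance at 600 nm and normalized to DMSO and to an equimolar FeCl3/clioquinol positive control.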"}, "[12]": {"test": "qHTS for Activators of Parkin Expression: LOPAC Validation Assay (NLuc Reporter) (AID 720572)", "conditions": "Parkin promoter NanoLuc reporter cells, luminescence, percent of positive control, DMSO as zero; series mostly up to 46.1 µM", "how_it_was_run": "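Neuronal line stably carrying a FLuc/NLuc coincidence reporter under the Parkin promoter, seeded 24 h, then dosed in 7-point series for 24 h at 37 C. NLuc luminescence read after FLuc; normalized to DMSO and positive control (100%).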"}, "[13]": {"test": "qHTS for Activators of Parkin Expression: LOPAC Validation Assay (FLuc Reporter) (AID 720573)", "conditions": "Cell line, PRKN promoter firefly luciferase reporter, vehicle wells = 0, positive control = 100%; series mostly up to 46.1 µM", "how_it_was_run": "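Neuronal cell line stably carrying FLuc/NLuc coincidence reporter under Parkin promoter; cells plated 24 h, then compounds added in 7-point dose response for 24 h at 37 C. FLuc luminescence read; normalized to DMSO and positive control (100%).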"}, "[14]": {"test": "qHTS assay for small molecule agonists of the antioxidant response element (ARE) signaling pathway (AID 651741; active = well fitted activation curve with a large enough effect in the signal ratio; the % refers to the signal ratio; also: potency is read from the fitted curve at half-maximal effect; as to activation: % of control where 0% means no effect)", "conditions": "HepG2 ARE-bla reporter, beta-lactamase FRET ratio, 16 h; series mostly up to 96 µM", "how_it_was_run": "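Compounds in DMSO are pinned onto HepG2 ARE-bla cells (2,000/well) that were preincubated 5 h; plates stay 16 h at 37 C, then beta-lactamase activity is detected with LiveBLAzer B/G substrate by fluorescence.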"}, "[15]": {"test": "qHTS assay for small molecule activators of the p53 signaling pathway (AID 651743; active = well fitted activation curve with a large enough effect in the signal ratio, not every such curve was filed as active; the % refers to the signal ratio; also: % of control where 0% means no effect)", "conditions": "HCT-116 p53RE-bla, beta-lactamase FRET ratio, 16 h; activation: stronger effect = higher value", "how_it_was_run": "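Cell-based beta-lactamase reporter (p53 response elements, HCT-116 background). After a 5-hour preincubation, cells received compound for 16 hours at 37 C; substrate development ran 2 hours at room temperature.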"}, "[16]": {"test": "qHTS assay for small molecule agonists of the antioxidant response element (ARE) signaling pathway measured by Nrf2-dependant transcriptional activity (AID 720636; active = well fitted curve in the direction sought with a large enough effect in the repeat runs; an effect the other way counts as inactive or inconclusive; also: potency is read from the fitted curve at half-maximal effect; as to activation: % of control where 0% means no effect)", "conditions": "ARE-luc HepG2, Nrf2 luciferase reporter, 16 h; series mostly up to 92.4 µM", "how_it_was_run": "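Nrf2-dependent transcription read as ONE-Glo luciferase signal from ARE-luc HepG2 reporter cells after 16 hr compound treatment at 37 C, 5% CO2, in assay medium with 1% dialyzed FBS.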"}, "[17]": {"test": "qHTS assay for small molecule activators of the nuclear factor-kappa B (NF-kB) signaling pathway (AID 651749; active = well fitted activation curve with a large enough effect in the signal ratio; the % refers to the signal ratio; also: % of control where 0% means no effect)", "conditions": "NF-kB-bla ME-180 cells, beta-lactamase FRET ratio, 16 h; stronger effect = higher value", "how_it_was_run": "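Screening used 2,000 ME-180 reporter cells per well exposed to pinned compound (23 nL) or DMSO; after 16 hr at 37C, beta-lactamase expression under NF-kB control was assessed through FRET.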"}, "[18]": {"biological_target": "Tumor necrosis factor (Homo sapiens) (UniProt P01375)", "sequence (P01375 whole entry, looked up)": "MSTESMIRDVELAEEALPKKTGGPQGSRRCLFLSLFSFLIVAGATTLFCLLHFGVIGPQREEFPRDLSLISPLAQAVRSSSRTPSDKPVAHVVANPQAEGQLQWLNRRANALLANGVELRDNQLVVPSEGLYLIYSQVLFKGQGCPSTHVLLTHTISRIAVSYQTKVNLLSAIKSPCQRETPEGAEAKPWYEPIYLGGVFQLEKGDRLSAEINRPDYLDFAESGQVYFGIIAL", "test": "qHTS assay to identify small molecules that stimulate Tumor Necrosis Factor-alpha (TNF-alpha) secretion (AID 651757; active = well fitted curve in the direction sought with a large enough effect in the signal ratio; the % refers to the signal ratio; also: 0% is about no effect)", "conditions": "Human cells, HTRF 665/615 ratio; series mostly up to 92.2 µM", "how_it_was_run": "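Read-out is HTRF, a TR-FRET sandwich of cryptate- and XL665-labeled anti-TNF-alpha antibodies detecting cytokine secreted by THP-1 cells. Cells had been incubated with test compounds at 37 C for 17 hrs beforehand.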"}}, "note": "Several values for one entry are separate records, joined by “and”; a condition that tells them apart may be missing. Identical values can stand only once. Results filed as inconclusive are left out. Activity calls are given as the source filed them. Unless noted, calls follow the shape of the dose curve; as a rule, active = well fitted curve in the direction sought with a large enough effect; inconclusive = small, poorly fitted or top-dose-only effect, or another doubt; inactive = no such curve, though single readings can be large; an effect the other way counts as inactive or inconclusive."}
{"molecule": "COc1cccc2c1C(=O)c1c(O)c3c(c(O)c1C2=O)C[C@@](O)(C(C)=O)C[C@@H]3O[C@H]1C[C@H](N)[C@H](O)[C@H](C)O1", "values": [{"measurement": "Potency", "setting": "[1]", "value": "16.3 µM (active)"}, {"measurement": "Potency", "setting": "[2]", "value": "6.68 µM (active)"}, {"measurement": "Potency", "setting": "[3]", "value": "5.96 µM (active)"}, {"measurement": "max response", "setting": "[4]", "value": "-9.3% (inactive)"}, {"measurement": "Potency", "setting": "[5]", "value": "18.8 µM (active)"}]}
{"molecule": "COc1cc2c(cc1O)CC[C@@H]1[C@@H]2CC[C@]2(C)[C@@H](O)CC[C@@H]12", "values": [{"measurement": "viability (% of control)", "setting": "[6]", "value": 24.3, "unit": "%"}, {"measurement": "Potency", "setting": "[7]", "value": "inactive"}, {"measurement": "outcome", "setting": "[8]", "value": "inactive"}, {"measurement": "outcome", "setting": "[9]", "value": "inactive"}, {"measurement": "outcome", "setting": "[10]", "value": "inactive"}, {"measurement": "outcome", "setting": "[11]", "value": "inactive"}, {"measurement": "outcome", "setting": "[12]", "value": "inactive"}, {"measurement": "outcome", "setting": "[13]", "value": "inactive"}]}
{"molecule": "CC(C)(Oc1ccc(Cl)cc1)C(=O)O", "values": [{"measurement": "Potency", "setting": "[14]", "value": "inactive"}, {"measurement": "activation", "setting": "[15]", "value": "0.845% (inactive)"}, {"measurement": "max response", "setting": "[4]", "value": "8.18% (inactive)"}, {"measurement": "Potency", "setting": "[16]", "value": "inactive"}]}
{"molecule": "CN(C)C(=S)SC(=S)N(C)C", "values": [{"measurement": "activation", "setting": "[15]", "value": "-1.54% (inactive)"}, {"measurement": "activation", "setting": "[17]", "value": "-1.81% (inactive)"}, {"measurement": "max response", "setting": "[4]", "value": "0.0294% (inactive)"}, {"measurement": "Potency", "setting": "[16]", "value": "inactive"}]}
{"molecule": "Oc1c(I)cc(Cl)c2cccnc12", "values": [{"measurement": "Potency", "setting": "[14]", "value": "26.6 µM (active)"}, {"measurement": "activation", "setting": "[15]", "value": "24.3% (inactive)"}, {"measurement": "outcome", "setting": "[18]", "value": "inactive"}, {"measurement": "max response", "setting": "[4]", "value": "1.34% (inactive)"}, {"measurement": "Potency", "setting": "[5]", "value": "23.7 µM (active)"}, {"measurement": "Potency", "setting": "[16]", "value": "5.96 µM (active)"}]}
{"molecule": "CC(C)(C)CC(C)(C)c1ccc(OCCOCC[N+](C)(C)Cc2ccccc2)cc1", "values": [{"measurement": "activation", "setting": "[15]", "value": "20.5% (inactive)"}, {"measurement": "Potency", "setting": "[3]", "value": "inactive"}, {"measurement": "outcome", "setting": "[18]", "value": "inactive"}, {"measurement": "max response", "setting": "[4]", "value": "-0.283% (inactive) and 4.47% (inactive)"}]}
{"molecule": "CC(=O)O[C@]1(C(C)=O)CC[C@H]2[C@@H]3C[C@H](C)C4=CC(=O)CC[C@]4(C)[C@H]3CC[C@@]21C", "values": [{"measurement": "Potency", "setting": "[14]", "value": "27.3 µM (active)"}, {"measurement": "activation", "setting": "[15]", "value": "-2.08% (inactive) and -7.09% (inactive)"}, {"measurement": "activation", "setting": "[17]", "value": "-2.22% (inactive) and -5.39% (inactive)"}, {"measurement": "Potency", "setting": "[2]", "value": "inactive"}, {"measurement": "outcome", "setting": "[18]", "value": "inactive"}, {"measurement": "max response", "setting": "[4]", "value": "0.549% (inactive) and -0.24% (inactive)"}, {"measurement": "Potency", "setting": "[5]", "value": "16.8 µM (active)"}, {"measurement": "Potency", "setting": "[16]", "value": "inactive"}]}
